Among all 5,500 compounds or so, about 2,000 (36%) were called active. Roughly 18% stayed inconclusive and do not appear here. No stated cut-off is given here; in the data, active means normalized growth mostly below about 0.91 (no sharp cut-off); inconclusive means no clear call, values can overlap the other calls; inactive means mostly above about 0.92. This is one part of the list.
Test: chemical genetic growth profiling, strain panel (AID 1159580);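 further: tested at 20 µM; growth read once vehicle control cultures reached saturation at 30 °C; 1 = growth at the plate median or of vehicle wells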
Details: growth OD
[1] = S. cerevisiae deletion strains, locus YDL101C, strain DUN1, stronger effect = lower value
[2] = S. cerevisiae deletion strains, locus YHR030C, strain SLT2, stronger effect = lower value

Measured: normalized growth

N#Cc1ccc2[nH]cc(CCN(Cc3ccccc3)Cc3ccccc3)c2c1
inactive: S. cerevisiae deletion strains, locus YAR019C, strain CDC15, stronger effect = lower value 0.989 | S. cerevisiae deletion strains, locus YBL105C, strain PKC1, stronger effect = lower value 0.991 | S. cerevisiae deletion strains, locus YBR135W, strain CKS1, stronger effect = lower value 0.99 | S. cerevisiae deletion strains, locus YBR136W, strain MEC1, stronger effect = lower value 0.984 | S. cerevisiae deletion strains, locus YBR160W, strain CDC28, stronger effect = lower value 0.989 | S. cerevisiae deletion strains, locus YDL017W, strain CDC7, stronger effect = lower value 0.99 | S. cerevisiae deletion strains, locus YDL028C, strain MPS1, stronger effect = lower value 0.977 | [1] 0.98 | S. cerevisiae deletion strains, locus YDL108W, strain KIN28, stronger effect = lower value 0.983 | S. cerevisiae deletion strains, locus YDL132W, strain cdc53, stronger effect = lower value 0.985 | S. cerevisiae deletion strains, locus YDL214C, strain PRR2, stronger effect = lower value 0.943 | S. cerevisiae deletion strains, locus YDR052C, strain DBF4, stronger effect = lower value 0.992 | S. cerevisiae deletion strains, locus YDR054C, strain cdc34, stronger effect = lower value 0.978 | S. cerevisiae deletion strains, locus YDR226W, strain ADK1, stronger effect = lower value 0.978 | S. cerevisiae deletion strains, locus YDR477W, strain SNF1, stronger effect = lower value 0.969 | S. cerevisiae deletion strains, locus YER123W, strain YCK3, stronger effect = lower value 0.918 | S. cerevisiae deletion strains, locus YER133W, strain GLC7, stronger effect = lower value 0.964 | S. cerevisiae deletion strains, locus YFL009W, strain cdc4, stronger effect = lower value 0.982 | S. cerevisiae deletion strains, locus YFL029C, strain CAK1, stronger effect = lower value 0.986 | S. cerevisiae deletion strains, locus YFR003C, strain YPI1, stronger effect = lower value 0.992 | S. cerevisiae deletion strains, locus YFR019W, strain FAB1, stronger effect = lower value 0.967 | S. cerevisiae deletion strains, locus YFR028C, strain CDC14, stronger effect = lower value 0.982 | S. cerevisiae deletion strains, locus YGR040W, strain KSS1, stronger effect = lower value 0.956 | S. cerevisiae deletion strains, locus YGR052W, strain FMP48, stronger effect = lower value 1.05 | S. cerevisiae deletion strains, locus YGR092W, strain DBF2, stronger effect = lower value 0.943 | [2] 1.13 | S. cerevisiae deletion strains, locus YHR079C, strain IRE1, stronger effect = lower value 1.07 | S. cerevisiae deletion strains, locus YHR082C, strain KSP1, stronger effect = lower value 1.05 | S. cerevisiae deletion strains, locus YHR205W, strain SCH9, stronger effect = lower value 0.962 | S. cerevisiae deletion strains, locus YIL147C, strain SLN1, stronger effect = lower value 0.987 | S. cerevisiae deletion strains, locus YJL095W, strain BCK1, stronger effect = lower value 1.07 | S. cerevisiae deletion strains, locus YJL128C, strain PBS2, stronger effect = lower value 0.953 | S. cerevisiae deletion strains, locus YJL157C, strain FAR1, stronger effect = lower value 0.954 | S. cerevisiae deletion strains, locus YJR016C, strain ILV3, stronger effect = lower value 0.991 | S. cerevisiae deletion strains, locus YJR066W, strain TOR1 (second series), stronger effect = lower value 0.926 | S. cerevisiae deletion strains, locus YJR066W, strain TOR1, stronger effect = lower value 1.07 | S. cerevisiae deletion strains, locus YKL048C, strain ELM1, stronger effect = lower value 0.964 | S. cerevisiae deletion strains, locus YKL067W, strain YNK1, stronger effect = lower value 0.969 | S. cerevisiae deletion strains, locus YKL101W, strain HSL1, stronger effect = lower value 0.954 | S. cerevisiae deletion strains, locus YKL193C, strain SDS22, stronger effect = lower value 0.987 | S. cerevisiae deletion strains, locus YKL203C, strain TOR2, stronger effect = lower value 1.04 | S. cerevisiae deletion strains, locus YLR113W, strain HOG1, stronger effect = lower value 1.01 | S. cerevisiae deletion strains, locus YLR133W, strain CKI1, stronger effect = lower value 0.98 | S. cerevisiae deletion strains, locus YLR403W, strain SFP1, stronger effect = lower value 0.962 | S. cerevisiae deletion strains, locus YML070W, strain DAK1, stronger effect = lower value 0.95 | S. cerevisiae deletion strains, locus YMR001C, strain CDC5, stronger effect = lower value 0.988 | S. cerevisiae deletion strains, locus YMR205C, strain PFK2 (second series), stronger effect = lower value 0.972 | S. cerevisiae deletion strains, locus YMR277W, strain FCP1, stronger effect = lower value 0.993 | S. cerevisiae deletion strains, locus YNL006W, strain LST8, stronger effect = lower value 0.983 | S. cerevisiae deletion strains, locus YNL020C, strain ARK1, stronger effect = lower value 0.98 | S. cerevisiae deletion strains, locus YNL161W, strain CBK1, stronger effect = lower value 0.993 | S. cerevisiae deletion strains, locus YNL183C, strain NPR1, stronger effect = lower value 1.05 | S. cerevisiae deletion strains, locus YNL207W, strain RIO2, stronger effect = lower value 0.979 | S. cerevisiae deletion strains, locus YNL222W, strain SSU72, stronger effect = lower value 0.986 | S. cerevisiae deletion strains, locus YNL307C, strain MCK1 (second series), stronger effect = lower value 0.98 | S. cerevisiae deletion strains, locus YOL078W, strain AVO1, stronger effect = lower value 0.987 | S. cerevisiae deletion strains, locus YOL136C, strain PFK27, stronger effect = lower value 0.957 | S. cerevisiae deletion strains, locus YOR061W, strain CKA2, stronger effect = lower value 0.955 | S. cerevisiae deletion strains, locus YOR119C, strain RIO1, stronger effect = lower value 1.01 | S. cerevisiae deletion strains, locus YOR231W, strain MKK1, stronger effect = lower value 1.06 | S. cerevisiae deletion strains, locus YOR329C, strain SCD5, stronger effect = lower value 0.993 | S. cerevisiae deletion strains, locus YPL031C, strain PHO85, stronger effect = lower value 0.97 | S. cerevisiae deletion strains, locus YPL153C, strain RAD53, stronger effect = lower value 0.954 | S. cerevisiae deletion strains, locus YPL204W, strain HRR25, stronger effect = lower value 0.97 | S. cerevisiae deletion strains, locus YPL209C, strain IPL1, stronger effect = lower value 0.994 | S. cerevisiae deletion strains, locus YPL256C, strain CLN2, stronger effect = lower value 1.05 | S. cerevisiae deletion strains, locus YPR025C, strain CCL1, stronger effect = lower value 0.992 | S. cerevisiae deletion strains, locus YPR106W, strain ISR1, stronger effect = lower value 0.984 | S. cerevisiae deletion strains, locus YPR111W, strain DBF20, stronger effect = lower value 0.976 | S. cerevisiae deletion strains, strain NNK1, stronger effect = lower value 0.983 | S. cerevisiae deletion strains, strain TSCII, stronger effect = lower value 0.993

N#CCS(=O)(=O)c1cccs1
inactive: S. cerevisiae deletion strains, locus YAL013W, strain DEP1, stronger effect = lower value 0.988 | S. cerevisiae deletion strains, locus YBR229C, strain ROT2, stronger effect = lower value 1 | [1] 0.983 | S. cerevisiae deletion strains, locus YDR150W, strain NUM1, stronger effect = lower value 0.94 | S. cerevisiae deletion strains, locus YEL061C, strain CIN8, stronger effect = lower value 1.01 | S. cerevisiae deletion strains, locus YGR078C, strain PAC10, stronger effect = lower value 0.979 | [2] 0.996 | S. cerevisiae deletion strains, locus YHR087W, strain rtc3, stronger effect = lower value 1 | S. cerevisiae deletion strains, locus YJR043C, strain POL32, stronger effect = lower value 0.949 | S. cerevisiae deletion strains, locus YJR075W, strain HOC1, stronger effect = lower value 0.993 | S. cerevisiae deletion strains, locus YLR039C, strain RIC1, stronger effect = lower value 1.1 | S. cerevisiae deletion strains, locus YLR058C, strain SHM2 (second series), stronger effect = lower value 1 | S. cerevisiae deletion strains, locus YLR085C, strain ARP6, stronger effect = lower value 0.999 | S. cerevisiae deletion strains, locus YLR262C, strain YPT6, stronger effect = lower value 1.12 | S. cerevisiae deletion strains, locus YML094W, strain GIM5, stronger effect = lower value 0.975 | S. cerevisiae deletion strains, locus YMR219W, strain ESC1, stronger effect = lower value 1 | S. cerevisiae deletion strains, locus YMR263W, strain SAP30, stronger effect = lower value 0.961 | S. cerevisiae deletion strains, locus YNL153C, strain GIM3, stronger effect = lower value 0.968 | S. cerevisiae deletion strains, locus YNL298W, strain CLA4 (second series), stronger effect = lower value 1 | S. cerevisiae deletion strains, locus YNL322C, strain KRE1, stronger effect = lower value 1.02 | S. cerevisiae deletion strains, locus YNR030W, strain Alg12, stronger effect = lower value 0.989 | S. cerevisiae deletion strains, locus YPL055C, strain LGE1, stronger effect = lower value 0.92 | S. cerevisiae deletion strains, locus YPL241C, strain CIN2, stronger effect = lower value 0.983 | S. cerevisiae deletion strains, locus YPR135W, strain CTF4, stronger effect = lower value 0.885 | S. cerevisiae strains, strain wild type, stronger effect = lower value 1.01
